Measurements as given in ChEMBL document CHEMBL3988442, “University of Dundee, Small-Polar-MMV Screening Library” (2021).
For some of these results: Results with a measured potency or affinity are listed apart.

What was measured:
Set-up in all cases: scale not given: direction of the effect not stated beside the values
[1] = target: Protein translocase subunit SecA (Escherichia coli (strain K12)) (UniProt P10408); assay: Assay to Identify E. coli SecA ATPase Inhibitors; type: functional; conditions: 30 µM
Chain of Protein translocase subunit SecA (Escherichia coli (strain K12)) (P10408 whole entry): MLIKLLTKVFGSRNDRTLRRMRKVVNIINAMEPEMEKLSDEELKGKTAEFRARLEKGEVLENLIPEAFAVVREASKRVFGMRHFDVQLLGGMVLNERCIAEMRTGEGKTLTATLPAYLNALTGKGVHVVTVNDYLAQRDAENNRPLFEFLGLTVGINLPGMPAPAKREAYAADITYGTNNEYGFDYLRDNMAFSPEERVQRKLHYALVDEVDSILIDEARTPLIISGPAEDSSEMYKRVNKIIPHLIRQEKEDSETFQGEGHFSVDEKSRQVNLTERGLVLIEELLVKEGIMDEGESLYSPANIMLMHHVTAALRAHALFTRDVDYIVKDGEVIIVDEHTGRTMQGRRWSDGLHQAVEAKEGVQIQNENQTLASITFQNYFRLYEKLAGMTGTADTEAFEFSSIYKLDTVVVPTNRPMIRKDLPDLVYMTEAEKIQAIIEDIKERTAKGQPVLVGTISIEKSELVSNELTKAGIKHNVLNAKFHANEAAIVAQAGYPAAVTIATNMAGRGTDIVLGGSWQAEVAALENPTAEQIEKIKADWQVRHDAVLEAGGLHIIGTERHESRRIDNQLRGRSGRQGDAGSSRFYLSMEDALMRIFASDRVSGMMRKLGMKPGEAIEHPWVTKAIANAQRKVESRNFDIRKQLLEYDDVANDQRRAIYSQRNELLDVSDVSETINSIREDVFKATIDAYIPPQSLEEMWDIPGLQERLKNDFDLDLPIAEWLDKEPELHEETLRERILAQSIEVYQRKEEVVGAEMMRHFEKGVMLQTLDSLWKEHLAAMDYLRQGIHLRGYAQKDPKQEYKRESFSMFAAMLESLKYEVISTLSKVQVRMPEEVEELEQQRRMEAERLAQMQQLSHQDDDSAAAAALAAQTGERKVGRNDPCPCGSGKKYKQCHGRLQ

[2] = target: T1, Ubiquitin-activating enzyme e1, putative (Leishmania donovani (strain BPK282A1)) (UniProt E9BSI1); assay: Leishmania donovani Ubiquitin Activating Enzyme (LdE1); type: functional; conditions: 30 µM
T1 sequence (whole entry): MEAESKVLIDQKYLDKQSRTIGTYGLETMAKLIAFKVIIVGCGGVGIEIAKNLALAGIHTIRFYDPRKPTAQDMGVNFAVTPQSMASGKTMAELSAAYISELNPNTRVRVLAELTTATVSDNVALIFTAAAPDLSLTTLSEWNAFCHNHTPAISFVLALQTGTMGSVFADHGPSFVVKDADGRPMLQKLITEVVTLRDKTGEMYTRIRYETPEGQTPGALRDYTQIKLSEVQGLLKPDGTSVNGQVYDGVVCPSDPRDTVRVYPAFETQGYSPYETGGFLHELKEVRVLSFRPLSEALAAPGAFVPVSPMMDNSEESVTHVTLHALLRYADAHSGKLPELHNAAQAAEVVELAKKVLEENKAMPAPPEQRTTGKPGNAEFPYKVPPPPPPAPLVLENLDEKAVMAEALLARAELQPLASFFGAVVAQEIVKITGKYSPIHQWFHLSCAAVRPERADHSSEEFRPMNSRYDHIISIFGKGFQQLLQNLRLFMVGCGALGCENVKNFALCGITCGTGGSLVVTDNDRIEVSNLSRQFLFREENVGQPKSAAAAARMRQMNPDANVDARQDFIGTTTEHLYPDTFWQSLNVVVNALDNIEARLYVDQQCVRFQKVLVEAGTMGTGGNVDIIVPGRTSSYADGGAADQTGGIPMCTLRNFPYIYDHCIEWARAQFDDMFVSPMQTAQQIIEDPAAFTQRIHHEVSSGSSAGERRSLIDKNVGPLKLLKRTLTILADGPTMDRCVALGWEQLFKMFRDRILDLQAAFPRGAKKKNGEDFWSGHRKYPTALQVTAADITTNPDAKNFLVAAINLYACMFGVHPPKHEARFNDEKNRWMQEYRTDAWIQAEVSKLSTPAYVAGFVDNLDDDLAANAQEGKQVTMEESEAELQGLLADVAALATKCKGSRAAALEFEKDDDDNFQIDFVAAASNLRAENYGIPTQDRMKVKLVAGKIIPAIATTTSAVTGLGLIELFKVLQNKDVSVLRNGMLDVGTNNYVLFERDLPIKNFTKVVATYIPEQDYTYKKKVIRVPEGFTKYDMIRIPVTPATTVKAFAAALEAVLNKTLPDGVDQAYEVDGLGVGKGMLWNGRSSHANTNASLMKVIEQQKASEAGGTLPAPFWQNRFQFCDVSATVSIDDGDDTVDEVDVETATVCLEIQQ

[3] = target: AMP-activated protein kinase, AMPK (Homo sapiens) (UniProt P54646+O43741+P54619+Q9UGJ0+Q9Y478+Q13131+Q9UGI9); assay: AMP-dependent Kinase enzyme assay. An in vitro enzyme assay that detects ADP turnover that is directly proportional to AMPK activity. This uses naive AMPK that is activated during the assay with MK-8722; type: functional; conditions: 30 µM
[4] = target: Sialic acid-binding Ig-like lectin 9 (Homo sapiens) (UniProt Q9Y336); assay: Hs-Siglec9 ALPHAscreen SOP 20170721; conditions: 10 µM
Chain of Sialic acid-binding Ig-like lectin 9 (Homo sapiens) (Q9Y336 whole entry): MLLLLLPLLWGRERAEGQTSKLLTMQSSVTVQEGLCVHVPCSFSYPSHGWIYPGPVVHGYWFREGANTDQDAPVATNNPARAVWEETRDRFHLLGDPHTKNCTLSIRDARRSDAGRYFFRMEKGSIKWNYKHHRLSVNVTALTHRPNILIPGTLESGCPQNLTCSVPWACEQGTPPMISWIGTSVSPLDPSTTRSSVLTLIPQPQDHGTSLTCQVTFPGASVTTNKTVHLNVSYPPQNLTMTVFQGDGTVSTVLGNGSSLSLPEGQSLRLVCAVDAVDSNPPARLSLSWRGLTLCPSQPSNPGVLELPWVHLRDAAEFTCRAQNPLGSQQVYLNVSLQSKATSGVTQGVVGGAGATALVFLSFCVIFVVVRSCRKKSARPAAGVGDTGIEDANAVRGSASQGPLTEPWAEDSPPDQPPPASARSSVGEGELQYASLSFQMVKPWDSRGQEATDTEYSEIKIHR

Trypanosoma cruzi = assay: Trypanosoma cruzi phosphomannomutase and mannose-1-phosphate guanylyltransferase assay; type: functional; conditions: 10 µM
[5] = target: T2, Arginase-2, mitochondrial (Homo sapiens) (UniProt P78540); assay: in vitro enzyme assay to detect the production of urea directly proportional to the activity of Arginase II; type: functional; conditions: 33.3 µM; note: in the data most compounds retested in dose-response had high values
T2 sequence (whole entry): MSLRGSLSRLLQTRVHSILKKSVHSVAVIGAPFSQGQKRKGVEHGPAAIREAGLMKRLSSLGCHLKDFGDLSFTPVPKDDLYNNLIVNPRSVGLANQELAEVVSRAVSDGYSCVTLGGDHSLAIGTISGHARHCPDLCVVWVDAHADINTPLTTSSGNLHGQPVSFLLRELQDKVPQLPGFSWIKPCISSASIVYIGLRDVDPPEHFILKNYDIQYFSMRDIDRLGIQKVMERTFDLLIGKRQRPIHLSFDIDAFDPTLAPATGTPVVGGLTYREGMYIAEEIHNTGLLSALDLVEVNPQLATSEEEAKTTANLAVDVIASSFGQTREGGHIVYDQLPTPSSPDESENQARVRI

[6] = target: T3, Proteasome subunit beta (Trypanosoma cruzi) (UniProt O96673); assay: Trypanosoma cruzi proteasome chymotrypsin-like activity (TcProtChymo) assay.; note: in the data most compounds retested in dose-response had high values; type: functional; conditions: 9.37 µM
T3 sequence (whole entry): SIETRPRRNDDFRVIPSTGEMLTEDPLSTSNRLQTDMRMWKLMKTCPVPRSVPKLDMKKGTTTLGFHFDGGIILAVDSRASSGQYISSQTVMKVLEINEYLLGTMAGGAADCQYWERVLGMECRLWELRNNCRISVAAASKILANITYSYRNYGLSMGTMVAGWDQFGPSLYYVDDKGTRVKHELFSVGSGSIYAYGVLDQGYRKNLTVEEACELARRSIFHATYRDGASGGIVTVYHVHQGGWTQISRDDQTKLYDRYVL

Homo sapiens = organism: Homo sapiens; assay: To identify inhibition of the IFN signalling (Jak-Stat) pathway via expression of an eGFP reporter gene under the control of an IFN-stimulated response element (ISRE) containing MxA promoter.; type: functional; conditions: 30 µM
[7] = target: T4, Tyrosyl-tRNA synthetase, putative (Trypanosoma cruzi (strain CL Brener)) (UniProt Q4DSP6); assay: Trypanosoma cruzi tyrosyl tRNA synthetase (TcYRS) _High Tyrosine SOP; type: functional; conditions: 30 µM; note: in the data most compounds retested in dose-response had high values
T4 sequence (whole entry): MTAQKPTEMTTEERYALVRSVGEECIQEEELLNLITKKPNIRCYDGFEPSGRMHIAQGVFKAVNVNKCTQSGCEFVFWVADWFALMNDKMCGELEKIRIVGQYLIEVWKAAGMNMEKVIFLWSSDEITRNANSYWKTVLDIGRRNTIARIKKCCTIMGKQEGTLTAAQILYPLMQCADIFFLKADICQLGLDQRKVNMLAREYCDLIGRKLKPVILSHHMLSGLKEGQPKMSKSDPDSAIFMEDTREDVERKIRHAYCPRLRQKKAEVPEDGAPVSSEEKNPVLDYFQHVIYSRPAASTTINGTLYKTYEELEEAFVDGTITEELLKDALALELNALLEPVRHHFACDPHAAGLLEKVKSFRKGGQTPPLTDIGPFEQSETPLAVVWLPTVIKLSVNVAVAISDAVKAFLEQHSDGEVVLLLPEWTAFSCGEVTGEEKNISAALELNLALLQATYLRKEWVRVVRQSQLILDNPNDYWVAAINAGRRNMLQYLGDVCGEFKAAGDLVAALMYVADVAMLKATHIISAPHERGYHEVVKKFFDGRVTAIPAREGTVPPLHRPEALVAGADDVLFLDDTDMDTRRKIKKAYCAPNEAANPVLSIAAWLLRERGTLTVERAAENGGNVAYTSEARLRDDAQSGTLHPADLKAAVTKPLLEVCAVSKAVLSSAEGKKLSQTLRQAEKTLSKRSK

[8] = target: T4, Tyrosyl-tRNA synthetase, putative (Trypanosoma cruzi (strain CL Brener)); assay: Trypanosoma cruzi tyrosyl tRNA synthetase (TcYRS) SOP; type: functional; conditions: 30 µM
[9] = target: Chromo domain-containing protein 1 (Saccharomyces cerevisiae (strain ATCC 204508 / S288c) (Baker's yeast)) (UniProt P32657); assay: ScCHD-1 Enzyme Inhibition Assay; type: functional; conditions: 30 µM; note: in the data most compounds retested in dose-response had high values
Chain of Chromo domain-containing protein 1 (Saccharomyces cerevisiae (strain ATCC 204508 / S288c) (Baker's yeast)) (P32657 whole entry, the tested form may be a part): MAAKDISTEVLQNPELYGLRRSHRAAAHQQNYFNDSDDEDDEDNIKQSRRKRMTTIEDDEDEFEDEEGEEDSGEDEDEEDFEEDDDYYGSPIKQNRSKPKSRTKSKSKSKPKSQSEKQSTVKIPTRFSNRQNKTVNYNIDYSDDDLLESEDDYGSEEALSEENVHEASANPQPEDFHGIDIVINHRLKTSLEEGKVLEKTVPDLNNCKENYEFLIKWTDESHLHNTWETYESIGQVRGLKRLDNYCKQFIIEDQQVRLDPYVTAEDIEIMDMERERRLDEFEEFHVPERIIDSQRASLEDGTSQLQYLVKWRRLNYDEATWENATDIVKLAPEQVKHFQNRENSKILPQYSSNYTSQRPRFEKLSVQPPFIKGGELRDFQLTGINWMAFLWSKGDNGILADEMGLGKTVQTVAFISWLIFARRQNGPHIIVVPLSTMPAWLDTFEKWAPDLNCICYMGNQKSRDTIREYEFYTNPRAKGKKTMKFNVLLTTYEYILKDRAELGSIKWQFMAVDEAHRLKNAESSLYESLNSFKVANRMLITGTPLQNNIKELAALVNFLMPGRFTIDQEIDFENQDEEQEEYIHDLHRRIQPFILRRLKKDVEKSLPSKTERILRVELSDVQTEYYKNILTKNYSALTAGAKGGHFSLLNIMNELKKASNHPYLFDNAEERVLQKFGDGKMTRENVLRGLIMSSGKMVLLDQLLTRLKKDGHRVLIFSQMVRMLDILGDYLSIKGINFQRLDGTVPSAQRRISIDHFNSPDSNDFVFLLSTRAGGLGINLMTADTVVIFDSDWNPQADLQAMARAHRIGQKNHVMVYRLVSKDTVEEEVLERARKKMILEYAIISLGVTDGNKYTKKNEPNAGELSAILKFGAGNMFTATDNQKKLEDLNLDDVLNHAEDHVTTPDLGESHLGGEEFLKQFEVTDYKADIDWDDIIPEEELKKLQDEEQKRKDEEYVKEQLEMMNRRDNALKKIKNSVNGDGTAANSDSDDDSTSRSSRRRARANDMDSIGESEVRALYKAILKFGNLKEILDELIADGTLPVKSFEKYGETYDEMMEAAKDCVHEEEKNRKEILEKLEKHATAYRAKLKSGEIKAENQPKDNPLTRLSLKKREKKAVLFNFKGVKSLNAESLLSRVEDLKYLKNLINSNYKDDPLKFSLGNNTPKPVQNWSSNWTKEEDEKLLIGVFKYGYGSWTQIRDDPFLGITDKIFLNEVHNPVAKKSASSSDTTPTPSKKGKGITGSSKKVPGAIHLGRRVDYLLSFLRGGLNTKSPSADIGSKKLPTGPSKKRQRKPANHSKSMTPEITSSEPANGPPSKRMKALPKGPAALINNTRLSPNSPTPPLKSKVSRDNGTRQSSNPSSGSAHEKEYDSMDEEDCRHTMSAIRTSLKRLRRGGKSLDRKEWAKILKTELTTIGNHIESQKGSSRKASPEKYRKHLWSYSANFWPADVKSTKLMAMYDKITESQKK

Row | Structure (SMILES) | Percent Effect [1] | Percent Effect [2] | Percent Effect [3] | Percent Effect [4] | Percent Effect (Trypanosoma cruzi) | Percent Effect [5] | Percent Effect [6] | Percent Effect (Homo sapiens) | Percent Effect [7] | Percent Effect [8] | Percent Effect [9]
1 | CC(=O)N1CCC(c2ccnc(Nc3cncnc3)n2)C1 (stereo unspecified) | -2.09% | 13.3% | 12.8% | -1.51% | -0.394% | 0.699% | -0.793% | 8.94% | 7.45% | 14.1% | -3.42%
2 | Cc1ccoc1C(=O)N1CC[C@H]2OCC[C@@]2(COCc2ccncc2)C1 | -0.155% | 15.6% | 3.21% | 3.48% | 2.07% | 7.1% | 17.2% | 23.7% | 7.41% | 16.7% | -9.72%
3 | CC(C)CN1CCC(C(=O)Nc2cc(C(F)(F)F)c[nH]c2=O)CC1 | -7.9% | 10.4% | 4.55% | 14.9% | 6.37% | -2.13% | 1.18% | -6.76% | 5.83% | 21.9% | -10.2%
4 | Cc1ncsc1C(=O)N1CCCC(c2noc(C(C)C)n2)C1 (stereo unspecified) | -4.54% | 15.3% | -8.18% | 26.1% | 2.43% | 33.5% | 15.3% | 7.22% | 6.32% | 15.4% | -10.2%
5 | CSC(C)(C)CNC(=O)NC1CCSCC1 | -4.83% | 13.3% | -5.19% | 18.2% | 8.47% | 5.73% | 6.63% | 4.48% | 0.546% | 11.1% | -6.59%
6 | CCCc1nc(C)cc(N2CCC3(CCC(=O)N(CCOC)C3)CC2)n1 | -4.76% | 10.8% | -6.4% | -1.18% | -0.489% | -0.744% | 10.9% | -7.21% | 4.3% | 13.6% | -3.56%
7 | CC(C)(C)c1nnc(CN2CCN(CC(O)c3ccccc3)CC2)o1 (stereo unspecified) | -4.73% | 10.1% | -1.08% | 7.24% | 2.55% | 0% | -6.31% | 10.4% | 5.42% | 16.5% | -5.94%
8 | COCCC(=O)N1CC[C@@H]2O[C@@H](C)C[C@H]2C1 | -6.08% | 8% | 0.716% | 0.473% | 2.36% | -3.96% | 6.61% | 15.7% | 6.38% | 11.5% | -7.49%
9 | Cn1cc(C2CCCN2CCCc2nc(-c3cccs3)no2)cn1 (stereo unspecified) | -0.777% | -32.4% | -4.52% | -1.6% | -3.87% | -6.41% | 7.03% | 18.4% | 4.43% | -6.17% | 0.396%
10 | CCS(=O)(=O)Nc1ccn(Cc2cccc(Cl)c2)n1 | -6.93% | 0% | 0.628% | 6.52% | 2.85% | 1.38% | 9.48% | 13.7% | 6.45% | 13.6% | 120%
11 | Clc1ccc(CN2CCCC(Cn3cncn3)C2)c2ncccc12 (stereo unspecified) | -5.66% | -7.79% | -0.804% | 1.38% | 0.688% | -1.38% | 12% | -2.35% | 4.3% | 3.7% | 3.92%
